Among the data in PubChem BioAssay (NCI) are growth inhibition values, retold here.

Structures are written as SMILES. The panel holds about 79,000 compounds, 15% with a hit somewhere; the sample as a whole holds those more often. A number with no mark means an inactive call. The source made the active and inactive calls. Cut-off read from the data, not from the text of the source: active = growth inhibition above about 70%; inactive = the rest. Where a SMILES comes first, the peptide text is derived from it. The star is where a group is joined. Boc = CC(C)(C)OC(=O)*

A short description of test [1]: NCI Yeast Anticancer Drug Screen. Data for the rad50 strain (AID 155).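 Note: 0% = growth of vehicle-only cultures of the same strain.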 To be noted: S. cerevisiae rad50 strain growth inhibition; at 50.0 µM; hits give high values. A digest of the protocol:
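Relative growth inhibition (compound vs vehicle) was measured in yeast with a defined repair-gene alteration.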

The nature of test [2]: NCI Yeast Anticancer Drug Screen. Data for the mec2-1 strain (AID 157). To be noted: S. cerevisiae mec2-1 strain, at 50.0 µM, hits give high values. In outline:
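Using mec2-1 yeast: add compound, measure growth, express inhibition versus vehicle-treated cultures.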

A short description of test [3]: NCI Yeast Anticancer Drug Screen. Data for the sgs1 mgt1 strain (AID 161).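 Note: 0% = growth of cultures given vehicle only.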 Particulars: S. cerevisiae sgs1 mgt1 strain, at 50.0 µM, hits give high values. A digest of the protocol:
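Growth of a repair-deficient yeast mutant was monitored after compound treatment and expressed as inhibition relative to vehicle-treated cultures.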

Test [4] is described as follows: NCI Yeast Anticancer Drug Screen. Data for the cln2 rad14 strain (AID 165).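 Note: 0% = growth equal to vehicle treated cultures.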 Particulars: S. cerevisiae cln2 rad14 strain, at 50.0 µM, hits give high values. A digest of the protocol: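 Yeast strain cln2 rad14, bearing defects in cell cycle control and DNA repair, serves as the test system; values reflect growth inhibition compared with vehicle.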
The nature of test [5]: NCI Yeast Anticancer Drug Screen. Data for the bub3 strain (AID 167). To be noted: S. cerevisiae bub3 mutant strain, at 50.0 µM, hits give high values. In outline:
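Screening used yeast with an engineered genetic alteration affecting cell cycle control. Compound-exposed cultures were compared with vehicle cultures, and reduced growth was taken as inhibition.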

The nature of test [6]: NCI Yeast Anticancer Drug Screen. Data for the mlh1 rad18 strain (AID 175). To be noted: S. cerevisiae mlh1 rad18 strain growth inhibition; at 50.0 µM; hits give high values. A digest of the protocol:
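Steps: expose repair-defective yeast to compound; measure growth; express inhibition against vehicle-treated controls.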

For `N#CCOS(=O)(=O)O`, the growth inhibition in test [1] was -0.6%; in test [2], 0.45%; in test [3], -1.4%; in test [4] it was -6.7%; in test [5], -3.25%; in test [6], -1%.
Regarding `COC(=O)C1(C)CCCC2(C)C1CCC1(O)C2CC2OC2(C(C)C)C1O` (stereo not given), the growth inhibition is -2.65% in test [1]; -21.4% in test [2]; -0.9% in test [3]; -31.4% in test [4]; -13.2% in test [5]; 3.45% in test [6].
Take `Clc1ccc(-c2nnc(C34CC5CC(CC(C5)C3)C4)o2)cc1`: the growth inhibition is -12.1% in test [1]; -8.65% in test [2]; -11.3% in test [3]; 2.3% in test [4]; -8.5% in test [5]; -18.6% in test [6].
As to `OC1CCOc2ccccc21` (stereo not given), the growth inhibition was -29.8% in test [1]; 10.1% in test [2]; -11.1% in test [3]; 10.2% in test [4]; -14.8% in test [5]; -6.3% in test [6].
As for `Cc1cc(N=[N+]=[N-])c2ccc(Cl)cc2n1`, the growth inhibition is -8.15% in test [1]; 1.05% in test [2]; -5.55% in test [3]; -47% in test [4]; 8.55% in test [5]; 33.1% in test [6].
Turning to `COc1ccccc1NC(=O)N(C)Cc1ccc(Cl)cc1`, the growth inhibition was 11.3% in test [1]; 18.6% in test [2]; 18.9% in test [3]; 3.75% in test [4]; 47.1% in test [5]; 33.1% in test [6].
Take `COC(=O)/C=C(\C)Nc1cccc([N+](=O)[O-])c1`: the growth inhibition in test [1] is -15.2%; in test [2] it was -0.65%; in test [3], -18.9%; in test [4] it was -36.9%; in test [5], -0.75%; in test [6] it was -7.3%.
In the case of `C/C(=N\NC(=S)NCCCCNC(=S)N/N=C(\C)c1ccccn1)c1ccccc1`, the growth inhibition in test [1] was -4.15%; in test [2], 36.1%; in test [3], 14.7%; in test [4], 3.65%; in test [5], 38.4%; in test [6], 13.9%.
For `O=C(O)CCCC(=O)c1ccccc1`, the growth inhibition in test [1] is 5%; in test [2], -8.65%; in test [3], 4.85%; in test [4] it was -9.05%; in test [5] it was -5.9%; in test [6] it was 20.1%.
As to `Cc1nc2c(o1)C(=O)c1ccccc1C2=Nc1ccc(N2CCOCC2)cc1`, the growth inhibition was 78.9% (active) in test [1]; 29.7% in test [2]; 13.2% in test [3]; -1.15% in test [4]; 11.9% in test [5]; 39.1% in test [6].
On to `O=C(O)C1(CC(CCCN2CCCCC2)c2ccccc2)CCCC1` (stereo not given), for which the growth inhibition was -40% in test [1]; -9.65% in test [2]; -4.1% in test [3]; 6.4% in test [4]; -15.4% in test [5]; -36.3% in test [6].
Regarding `O=C(O)CC(O)(c1ccccc1C(=O)O)c1cccc2ccccc12` (stereo not given), the growth inhibition in test [1] was -2.95%; in test [2], -4.05%; in test [3] it was 18.4%; in test [4], 25.2%; in test [5] it was -3.15%; in test [6], 22.3%.
Regarding `CCCCCCCCCCCCC(N)C(=O)O` (stereo not given), the growth inhibition is 3.55% in test [1]; -9.15% in test [2]; 28% in test [3]; -15.8% in test [4]; 6.7% in test [5]; -1.3% in test [6].
`Nc1ccc(C(=O)c2ccccc2)cc1`: the growth inhibition in test [1] is 33.2%; in test [2], 13.9%; in test [3], 25.4%; in test [4], -8.55%; in test [5], -1.55%; in test [6], 4.9%.
As for `CC(CC(=O)O)C1(C)C2CCCCC2C2CCCCC21` (stereo not given), the growth inhibition in test [1] was -6.2%; in test [2], -9.6%; in test [3], 5.75%; in test [4], -13.3%; in test [5], -4.15%; in test [6] it was -2.8%.
`CN1CN(C)C(c2ccncc2)=C1c1ccncc1`: the growth inhibition in test [1] was -36%; in test [2], -47.5%; in test [3], -29.9%; in test [4], -0.5%; in test [5], -58.3%; in test [6], -19.5%.
As for `CCOC(=O)C(CC(C)C)NC(=O)C(Cc1ccccc1)NC(=O)CNC(=O)OC(C)(C)C` (stereo not drawn) (Boc-Gly-Phe-Leu-OEt; configuration not given here), the growth inhibition in test [1] is 7.65%; in test [2], 7.35%; in test [3], 9.45%; in test [4], -11.7%; in test [5], 7.2%; in test [6], 18.2%.
Consider `O=C(O)C1CC2C3CCC2C1C3=O` (stereo not given), for which the growth inhibition in test [1] was -8.8%; in test [2] it was -26.3%; in test [3], 23.1%; in test [4], 4.4%; in test [5], -2.8%; in test [6], -34.7%.
With `c1ccc2c(c1)[nH]c1c2ncc2[nH]c3ccccc3c21`, the growth inhibition in test [1] is -2.7%; in test [2], 2.85%; in test [3], -7.35%; in test [4], -60.2%; in test [5] it was -1.8%; in test [6] it was 7.25%.
Regarding `COc1cccc2c1CCC(=O)C2C` (stereo not given), the growth inhibition in test [1] was 35.1%; in test [2], -0.9%; in test [3], 14.3%; in test [4] it was -5.45%; in test [5] it was 13.6%; in test [6] it was 22.9%.
In the case of `Cc1ccc(C(=O)N/N=C/c2ccc(N(C)C)cc2Cl)cc1`, the growth inhibition was 39.5% in test [1]; 20.2% in test [2]; 16.4% in test [3]; 22.9% in test [4]; 61% in test [5]; 21.9% in test [6].
Turning to `O=C(O)C(O)C(O)C(O)C(O)C(=O)O.[NH-]C1CCCCC1[NH-].[Pt+2]` (stereo not given), the growth inhibition in test [1] was 8.15%; in test [2], -3.25%; in test [3], -1.55%; in test [4] it was 12.9%; in test [5], 8.25%; in test [6], 6.75%.
`CC(C)(C)CC(C)(C)NCc1ccccc1`: the growth inhibition in test [1] was 22.9%; in test [2], -5.55%; in test [3] it was 2.5%; in test [4], 0.2%; in test [5], 2.5%; in test [6], 18.3%.
With `CC1=NN(C(=O)c2ccc(Cl)cc2)C(=O)C1N=Nc1ccc(S(=O)(=O)Nc2ccccn2)cc1` (stereo not given), the growth inhibition in test [1] was -0.85%; in test [2], 16.8%; in test [3], 14.7%; in test [4], 20.2%; in test [5], -10.6%; in test [6], 30.7%.
Regarding `CCC(C=NCCBr)(CCC(=O)OC)CCC(=O)OC`, the growth inhibition in test [1] is -7.9%; in test [2], 16.2%; in test [3], -13.9%; in test [4], -8.4%; in test [5], 12.4%; in test [6] it was 10.2%.
`CC(C)COC(=O)N1N=NC2C3CC(=O)C(O3)C21` (stereo not given): the growth inhibition in test [1] was 9.8%; in test [2], -9.7%; in test [3] it was -14.2%; in test [4], 11.6%; in test [5], -7.75%; in test [6], -4.75%.
Take `O=C1O[C@@H](c2ccc3c(c2)OCO3)C2C(=O)O[C@@H](c3ccc4c(c3)OCO4)C12` (stereo not given in full): the growth inhibition in test [1] is 13.5%; in test [2], 8.95%; in test [3], -8.15%; in test [4], 19.4%; in test [5] it was 2.6%; in test [6] it was 21.7%.
As to `CC(C)(C)c1cc(Nc2c([N+](=O)[O-])cc([N+](=O)[O-])cc2[N+](=O)[O-])cc(C(C)(C)C)c1O`, the growth inhibition in test [1] was -17.7%; in test [2], 10.4%; in test [3], 2.65%; in test [4] it was 20.4%; in test [5], -5.4%; in test [6], 0.45%.
Regarding `CC(=O)Nc1c(OC(C)=O)ccc2cc(Br)ccc12`, the growth inhibition in test [1] is -0.15%; in test [2] it was 20.9%; in test [3], 12.4%; in test [4], -15.2%; in test [5], -0.25%; in test [6], 8.85%.
Take `COC(=O)[C@]1(C)OP(OC)(OC)(OC)O[C@]1(C)C(=O)OC`: the growth inhibition in test [1] is -3.4%; in test [2] it was -10.2%; in test [3] it was 3.25%; in test [4] it was -40.5%; in test [5], -2.15%; in test [6], -1.6%.
Turning to `CCOC(=O)C1=NN(c2ccccc2)C(=O)/C1=C\N1C(=S)NC(=O)/C1=C\c1cccc([N+](=O)[O-])c1`, the growth inhibition in test [1] is 11.2%; in test [2], -11.6%; in test [3] it was 1.25%; in test [4] it was 31.3%; in test [5], -4.8%; in test [6], -4.8%.
On to `COC(=O)c1ccccc1CC1Cc2ccc3c(c2C1)CCC3` (stereo not given), for which the growth inhibition is -0.8% in test [1]; 5.45% in test [2]; -1.65% in test [3]; -31.6% in test [4]; 2.55% in test [5]; 13.7% in test [6].
As to `NC(=O)CC[n+]1ccc(C(=O)O)cc1`, the growth inhibition was -21.8% in test [1]; -31.7% in test [2]; -6.1% in test [3]; 0.4% in test [4]; -25.1% in test [5]; -5.05% in test [6].
Regarding `Cc1c(NC=O)c(=O)n(-c2ccccc2)n1C`, the growth inhibition is -10.8% in test [1]; -33% in test [2]; 32.9% in test [3]; 3.65% in test [4]; 14.4% in test [5]; 33.7% in test [6].
Take `COc1ccc(/C(C)=N/OC(=O)c2sc3ccccc3c2Cl)cc1CN1CCOCC1`: the growth inhibition in test [1] is -17.9%; in test [2] it was -23.9%; in test [3], -25.4%; in test [4], -2.05%; in test [5], -28.9%; in test [6] it was -21.6%.
Turning to `O=C1c2c(ccc3c2CCCC3)CC12Cc1ccccc1C2`, the growth inhibition in test [1] was 8.9%; in test [2] it was -4.45%; in test [3], 9.25%; in test [4], -2.75%; in test [5], 4.8%; in test [6], 4.7%.
On to `CCOC(=O)C1(Cc2ccccc2)Cc2ccccc2C1=O` (stereo not given), for which the growth inhibition was 7.75% in test [1]; 29.9% in test [2]; 79% (active) in test [3]; 62.1% in test [4]; 73.7% (active) in test [5]; 63.5% in test [6].
As for `CC(C)NS(=O)(=O)c1ccc(Cl)cc1`, the growth inhibition in test [1] is 11.6%; in test [2], 1.65%; in test [3], 12.4%; in test [4] it was 0.4%; in test [5], -1.1%; in test [6], 1.85%.
Consider `COC(=O)CC1CSCC1=O` (stereo not given), for which the growth inhibition is 7.5% in test [1]; 22.1% in test [2]; 5.95% in test [3]; -12.5% in test [4]; 12.6% in test [5]; 11.2% in test [6].
In the case of `Nc1nc(-c2ccccc2)cc2ccccc12`, the growth inhibition in test [1] was 0.55%; in test [2], -12.7%; in test [3] it was 1.65%; in test [4], -18.7%; in test [5], -13.2%; in test [6] it was 18.1%.
